The text below walks through data of PubChem BioAssay AID1494156 (National Center for Advancing Translational Sciences (NCATS), 2020).

SMILES strings stand for the structures. Inconclusive results are not listed. Calls of active or inactive are those of the source. The call rests on the fitted dose curve.

The nature of the assay: VSV-G qHTS counterscreen for inhibitors of MERS-S pseudo-typed particle cell entry. Particulars: VSV-G pseudotyped particle cell entry, luciferase counterscreen; series mostly up to 57.1 µM. Background: qHTS replaces the single test concentration by a dilution series.
Consider `O=c1c(C2CC(c3ccc(-c4ccc(Br)cc4)cc3)Cc3ccccc32)c(O)sc2ccccc12` (stereo not drawn), for which the Potency was 6.07 µM (active).

`C[n+]1c2cc(N)ccc2cc2ccc(N)cc21` (tested in a mixture with another compound): the Potency was 1.71 µM (active).

Regarding `CCCCCCOC(=O)NC(=N)c1ccc(NCc2nc3cc(C(=O)N(CCC(=O)OCC)c4ccccn4)ccc3n2C)cc1`, the Potency was 27.1 µM (active).

As to `CCn1cc(C(=O)O)c(=O)c2cc(F)c(N3CCNC(C)C3)c(F)c21` (stereo not drawn), the Potency result was “inactive”.

Take `N=C(N)c1ccc(OCCCCCOc2ccc(C(=N)N)cc2)cc1`: the Potency is 10.8 µM (active).

Take `CCCCCCCCCCCCCC[n+]1ccc(C)cc1`: the Potency was 1.71 µM (active).

As for `CC(=O)[C@]1(O)Cc2c(O)c3c(c(O)c2[C@@H](O[C@H]2C[C@H](N)[C@H](O)[C@H](C)O2)C1)C(=O)c1ccccc1C3=O`, the Potency was 2.15 µM (active).

For `C=C1c2c(Cl)ccc(O)c2C(O)=C2C(=O)[C@@]3(O)C(O)=C(C(N)=O)C(=O)[C@@H](N(C)C)[C@@H]3[C@@H](O)[C@H]12`, the Potency was 19.2 µM (active).

`CC(C)C(=O)Oc1ccc(CO)cc1[C@H](CCN(C(C)C)C(C)C)c1ccccc1`: the Potency was 21.5 µM (active).

Regarding `COc1cc2nccc(Oc3ccc(NC(=O)NC4CC4)c(Cl)c3)c2cc1C(N)=O`, the Potency is 17.1 µM (active).

For `CCN(CC)Cc1cc(Nc2ccnc3cc(Cl)ccc23)ccc1O`, the Potency was 24.1 µM (active).

With `C=C(C)[C@H]1Cc2c(ccc3c2O[C@@H]2COc4cc(OC)c(OC)cc4[C@@H]2C3=O)O1`, the Potency was 0.0108 µM (active).

With `Nc1ccn([C@@H]2O[C@H](CO)[C@@H](O)C2(F)F)c(=O)n1`, the Potency was 0.136 µM (active).
